Bioassay records from PubChem.
Only a sample is shown.
aSyn 5UTR act = Activators via SNCA 5'UTR binding, MLPCN. 7.1% of 300,000 active. activity score, % (tested at 7.5 µM), hits read low. AID 1814. alpha-synuclein 5'UTR reporter, activators screen; in the data active = activity score below about -60%
Each line names hits and unclear results; the compound was inactive in the other large screens.

COc1cccc2cc(C(=O)NCc3ccccc3Cl)c(=O)oc12	aSyn 5UTR act -101
CCOC(=O)c1csc(NC(=O)c2cccs2)n1	aSyn 5UTR act -109
CC(C)c1cc(C(=O)NNC(=S)NC2CCCCC2)cs1	aSyn 5UTR act -86
FC(F)Oc1ccc(N=C2SCC3CCCCN23)cc1 (stereo not drawn)	aSyn 5UTR act -206.2
CSc1ncccc1C(=O)OCC(=O)c1cc(C)n(CC2CCCO2)c1C (stereo not drawn)	aSyn 5UTR act -69.4
S=C(Nc1ccccc1)N1N=CCC1c1ccccc1 (stereo not drawn)	aSyn 5UTR act -152.6
CCCc1ccc(-c2ccc(/C=C/C(=O)O)cc2)nc1	none
O=C(Nc1ccn(-c2ccccc2)n1)c1ccc(Cl)cc1	aSyn 5UTR act -136
COc1ccc(/C=C/C(=O)CCC(=O)O)cc1	aSyn 5UTR act -77.6
CN(C)c1ccc(NC(=O)Nc2cccc3ccccc23)cc1	aSyn 5UTR act -77
CCSc1nnc(NC(=O)c2cc(C)oc2C)s1	aSyn 5UTR act -161.4
COc1ccc(C2CC(=O)c3ccccc3O2)cc1 (stereo not drawn)	aSyn 5UTR act -147
N#CC(=C1CCCC1)c1nc(-c2ccccc2)cs1	aSyn 5UTR act -187
Cc1c(/C=N/Nc2ccc(C(=O)O)cc2)c2ccccc2n1C	aSyn 5UTR act -118.8
COC(=O)C1CCN(C(=O)/C=C/c2ccc3c(c2)OCO3)CC1	aSyn 5UTR act -66
CCOC(=O)c1cc2c(=O)c3cc(C)ccc3oc2nc1C	aSyn 5UTR act -113.9
O=C(c1cnsn1)N1CCC(CO)(Cc2cccc(F)c2)CC1	aSyn 5UTR act -138
C/C(=N\NC(N)=S)C1=CCC2C3CC[C@H]4CC(O)CC[C@]4(C)C3CC[C@]12C (stereo partly drawn)	aSyn 5UTR act -95
COc1ccc(NC(=O)C2Cc3ccccc3O/C2=N\O)cc1 (stereo not drawn)	aSyn 5UTR act -82.3
CCN(CC)c1ccc(/C=N/NC(=S)NC)c(O)c1	aSyn 5UTR act -94.0
Cc1ccc(/C(N)=N/OC(=O)c2cccs2)cc1	aSyn 5UTR act -124.4
O=c1[nH]c(=O)n([C@H]2C[C@H](O)[C@@H](CO)O2)cc1C(F)(F)F	none
Cc1cc(N)n(-c2nc3ccccc3s2)n1	aSyn 5UTR act -157
Oc1ccc(-c2csc(Nc3ccccn3)n2)cc1	aSyn 5UTR act -163
CO/N=C/c1ccc(Oc2ccc(C)cc2)c([N+](=O)[O-])c1	aSyn 5UTR act -90
O=C(CCN1CCc2ccccc21)c1ccc2c(c1)OCCO2	aSyn 5UTR act -155
c1ccc(-c2csc(Nc3ccccn3)n2)cc1	aSyn 5UTR act -107
Cc1ccc(/C=N\NC(=O)c2ccc3c(c2)OCO3)o1	aSyn 5UTR act -81
Cc1cccc(/C=N/NC(=O)Cc2cccs2)c1	aSyn 5UTR act -74
O=C(NCCc1ccc(Cl)cc1)c1cccs1	aSyn 5UTR act -156.2
CC(=O)Nc1ccc(NC(=O)Nc2cccc(Cl)c2)cc1	aSyn 5UTR act -79.2
CN(C)c1ccc(/C=N/NC(=O)c2ccn(C)n2)cc1	aSyn 5UTR act -115
Cc1ccc(/C=N/NC(=O)c2n[nH]c3c2CCCC3)cc1	none
Cc1cc2c(C)nc(-c3ccccc3)nc2o1	aSyn 5UTR act -167
Clc1ccc(-c2nnc(NC3=NCCCCC3)o2)cc1	none
Cc1nc(NC(=O)C2CC2)sc1C(=O)Nc1ccccc1Cl	aSyn 5UTR act -164
C/C(=N\NC(=O)c1ccc(Cn2cc(Br)cn2)o1)c1ccc(NC(=O)c2ccoc2C)cc1	aSyn 5UTR act -77
C=CCn1c(SCc2c(C)noc2C)nc2sc3c(c2c1=O)CCCCC3	none
CC(C)Oc1ccc(C(=O)Nc2nnc(SCC(=O)N3CCOCC3)s2)cc1	none
CN(C)C(CNC(=O)c1ccc(C2SCCS2)cc1)c1ccccc1 (stereo not drawn)	aSyn 5UTR act -100
CN(C)S(=O)(=O)Oc1cccc(C(=O)Nc2cccc(Cl)c2)c1	aSyn 5UTR act -169
O=C(Nc1ccc(Cl)c(Cl)c1)c1ccc(Cn2cc(Cl)cn2)cc1	aSyn 5UTR act -120.1
OC[C@H]1O[C@@H](n2cnc3c(Nc4ccccc4)ncnc32)[C@H](O)[C@@H]1O	aSyn 5UTR act -79
COc1cccc(N2CCN(C(=O)c3ccc(CS(=O)c4ccc(Cl)cc4)o3)CC2)c1 (stereo not drawn)	none
CC1CCCCC1NC(=O)c1cc2c(=O)n3ccccc3nc2n1C (stereo not drawn)	aSyn 5UTR act -66
C/C(=N\N=C(N)N)c1cc(Cl)ccc1Cl	none
CC(C)c1cc(C(=O)Nc2cc(Br)ccc2O)no1	aSyn 5UTR act -291
O=[N+]([O-])c1cccc(-c2nc(-c3ccncc3)no2)c1	aSyn 5UTR act -89
Cc1ccc(C(=O)Nc2nc(C)c(C)s2)o1	aSyn 5UTR act -114.2
N#Cc1ccc(-c2csc(NC3=NCCCCC3)n2)cc1	aSyn 5UTR act -73
COc1cccc(OCc2cc(C(=O)N3CCN(c4ccccc4OC)CC3)no2)c1	aSyn 5UTR act -139
NC(=O)c1ccccc1NC(=O)/C=C/c1ccccc1	aSyn 5UTR act -116
CC(C)(C)C1CCc2nc(NC(=O)Cc3cn4ccsc4n3)sc2C1 (stereo not drawn)	aSyn 5UTR act -66
CN1CCN(C2=C(Cl)C(=O)N(CCc3ccccc3)C2=O)CC1	aSyn 5UTR act -112
NNC(=O)c1[nH]c2ccccc2c1-c1ccccc1	none
CN(CC1COc2ccccc2O1)C(=O)c1ccc(N(C)C)cc1 (stereo not drawn)	aSyn 5UTR act -61.5
C/C(=N\OCC(=O)NCC(F)(F)F)c1cc2ccccc2o1	aSyn 5UTR act -76
